{"source": "ChEMBL document CHEMBL2218924", "about": "“A broad activity screen in support of a chemogenomic map for kinase signalling research and drug discovery” (Biochem J, 2013)", "data": [{"target": "Calcium/calmodulin-dependent protein kinase type 1 (Homo sapiens) (UniProt Q14012)", "sequence (Q14012 whole entry, looked up)": "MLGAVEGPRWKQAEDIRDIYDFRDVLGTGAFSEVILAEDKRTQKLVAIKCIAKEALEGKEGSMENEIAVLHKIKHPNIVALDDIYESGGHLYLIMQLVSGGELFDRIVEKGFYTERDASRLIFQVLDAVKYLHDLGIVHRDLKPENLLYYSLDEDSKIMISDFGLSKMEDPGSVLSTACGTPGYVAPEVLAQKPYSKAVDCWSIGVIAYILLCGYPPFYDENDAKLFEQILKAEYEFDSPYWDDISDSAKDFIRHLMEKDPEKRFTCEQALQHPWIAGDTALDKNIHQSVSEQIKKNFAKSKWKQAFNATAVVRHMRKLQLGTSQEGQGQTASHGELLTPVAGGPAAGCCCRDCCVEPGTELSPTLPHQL", "conditions": "at 10 µM", "units": {"residual activity": "%"}, "values": [{"compound": "COc1ccc(COc2ccc(Cc3cnc(N)nc3N)cc2OC)cc1", "residual activity": 76}, {"compound": "CCOc1nc(NC(=O)Cc2cc(OC)ccc2OC)cc(N)c1C#N", "residual activity": 78}, {"compound": "COc1ccc(CNC(=O)Nc2ncc([N+](=O)[O-])s2)cc1", "residual activity": 72}, {"compound": "O=C(c1cc2cc(O)ccc2[nH]1)c1cc2cc(O)ccc2[nH]1", "residual activity": 37}, {"compound": "N#C/C(=C\\c1ccc(O)c(O)c1)C(=O)NCc1ccccc1", "residual activity": 87}, {"compound": "CCCC(=O)Oc1ccc2[nH]c(C(=O)c3cc4ccccc4[nH]3)cc2c1", "residual activity": 89}, {"compound": "CSc1nc(-c2ccc(F)cc2)c(-c2ccnc(NC(C)c3ccccc3)c2)[nH]1", "note": "(configuration not stated)", "residual activity": 87}, {"compound": "Nc1nc(Nc2ccc(S(N)(=O)=O)cc2)nn1C(=O)c1c(F)cccc1F", "residual activity": 60}, {"compound": "O=C1NC(=O)C(c2c[nH]c3ccccc23)=C1c1c[nH]c2ccccc12", "residual activity": 57}, {"compound": "NC(=O)c1ccc(-c2nc(-c3ccc4c(c3)OCCO4)c(-c3ccccn3)[nH]2)cc1", "residual activity": 73}, {"compound": "COc1cc2nccc(Oc3ccc(NC(=S)NC(=O)c4ccccc4C)cc3)c2cc1OC", "residual activity": 75}, {"compound": "O=C1C(Cl)=C(N2C(=O)CCC2=O)C(=O)c2ccccc21", "residual activity": 78}, {"compound": "O=C1Nc2ccccc2/C1=C\\c1c(Cl)[nH]c2ccccc12", "residual activity": 51}, {"compound": "O=c1cc(N2CCOCC2)oc2c(-c3ccccc3)cccc12", "residual activity": 55}, {"compound": "CCCCc1c(-c2ccc(O)cc2)[nH]c2nccnc12", "residual activity": 71}, {"compound": "CN(C)S(=O)(=O)c1ccc2c(c1)/C(=C/c1cc3c([nH]1)CCCC3)C(=O)N2", "residual activity": 94}, {"compound": "CCOC(=O)c1c(C)[nH]c(/C=C2\\C(=O)Nc3ccccc32)c1C", "residual activity": 77}]}]}
